Our source for the GI50 values is ChEMBL document CHEMBL1201862, “PubChem BioAssay data set” (2004).

Out of some 57,000 sequences screened, about 4,100 (7.2%) were called active. Cut-off read from the data, not from the text of the source: active = GI50 up to about 1.1 µM and inactive = higher. Not all results are given here. Entries with a potency or affinity are not part of this list.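 48-hour exposure; five concentrations; linearly interpolated endpoints. Here, GI50 denotes the concentration required for 50% inhibition of growth.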

In the test the test system is SK-MEL-5. Kind of test: NCI tumour cell line growth inhibition, 48 h.
As for “cis-Bis[[(trimethylsilyl)methyl]amino]tetrachloroplatinum(IV), CHEMBL2146191”, the GI50 is 3.48 µM.
The value for “[Bis(aminomethyl)tetramethylenesilane]tetrachloropaltinum(IV), CHEMBL2146189” was 5.77 µM; that for CISPLATIN, CHEMBL11359 was 2.69 µM.
In the case of “[Bis(aminomethyl)tetramethylenesilane]dichloropaltinum(II), CHEMBL2146205”, the GI50 turned out to be 14.8 µM.
With “[Bis(aminomethyl)pentamethylenesilane]dichloropaltinum(II), CHEMBL2146202”, the GI50 was 3.3 µM.
In turn, “[Bis(aminomethyl)diethylsilane]tetrachloroplatinum(IV), CHEMBL2146203” yielded a GI50 of 73.8 µM.
As for “[Bis(aminomethyl)ethylmethylsilane]tetrachloroplatinum(IV), CHEMBL2146192”, the GI50 stood at 1.15 µM.
The substance “[Bis(aminomethyl)pentamethylenesilane]tetrachloropaltinum(IV), CHEMBL2146204” came in with a GI50 of 3.21 µM.
“mu-(1,7-nanodiamine-N,N')bis-(cis-aminedichloroplatimum (II)), CHEMBL2146215”: the GI50 was determined as 5.82 µM.
Take “[Bis(aminomethyl)dimethylsilane]dichloroplatinum (II), CHEMBL2146201”: the GI50 is 11.2 µM.
The value for “[Bis(aminomethyl)dimethylsilane]tetrachloroplatinum(IV), CHEMBL2146190” was 3.85 µM.
